Most compounds without a hit are left out; they make up all but 28% or so of the library.
CYP2C9 inhib – human CYP2C9 inhibition. P11712. CYP2C9 Supersomes, luciferin-H conversion, luminescence. inhibition, % at 5 µM. hit rate 20% among 96,000;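 active means blocking of liver enzyme CYP2C9 beyond about 50% at 5 µM, limit read from the data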
CYP2C19 inh – human CYP2C19 inhibition; P33261; CYP2C19 Supersomes, luciferin-H EGE luminescence, 30 min; inhibition, % at 5 µM; hit rate 21% among 96,000; AID 778;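 active means CYP2C19 inhibition above a set limit at 5 µM in the primary screen, cut at about 50% in these data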;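 further: plate controls were negative control wells for no effect and 2.5 mM tranylcypromine positive control for full effect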
Target sequence (P33261 whole entry, looked up): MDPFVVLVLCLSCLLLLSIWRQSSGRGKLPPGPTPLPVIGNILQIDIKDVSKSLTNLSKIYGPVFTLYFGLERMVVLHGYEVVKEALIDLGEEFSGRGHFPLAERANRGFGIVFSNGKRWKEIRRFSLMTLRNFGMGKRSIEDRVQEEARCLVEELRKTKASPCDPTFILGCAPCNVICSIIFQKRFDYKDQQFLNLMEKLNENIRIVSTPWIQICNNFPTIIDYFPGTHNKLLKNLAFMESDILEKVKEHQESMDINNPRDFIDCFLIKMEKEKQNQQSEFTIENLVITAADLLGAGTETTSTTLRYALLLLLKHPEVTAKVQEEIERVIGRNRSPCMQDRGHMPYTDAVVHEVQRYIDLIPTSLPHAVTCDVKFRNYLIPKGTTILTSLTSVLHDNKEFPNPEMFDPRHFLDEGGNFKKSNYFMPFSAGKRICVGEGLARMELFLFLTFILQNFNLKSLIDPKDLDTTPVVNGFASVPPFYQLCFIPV
CYP2C19 act – cytochrome P450 2C19 (human) activation; activation factor at 5 µM; recombinant CYP2C19, luciferin-H EGE luminescence; stronger effect = higher value; 0 = fully inhibited enzyme, 1 = untreated enzyme; P33261; 96,000 tested, under 10 active;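 active means activation factor of at least 2 at 5 µM in the primary screen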;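 further: 0 = wells with 2.5 mM tranylcypromine and 1 = vehicle-only wells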
Pyk2 oligo antag – antagonists of human Pyk2 oligomerization; Q14289; Q293 cells, Pyk2 FERM NanoBiT luminescence; stronger effect = lower value; z-score (the deposit names both 25 µM and 10 µM); hit rate 0.83% among 99,000;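 active means Z-score of -3 or lower, scaled per plate to the spread of control and sample wells; inactive means z-score above -3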;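 further: negative z-score means lost luminescence so less FERM oligomerization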
CYP2C9 activ – increases human cytochrome P450 2C9 activity | recombinant CYP2C9, luciferin-H conversion, luminescence; stronger effect = higher value; factor 1 = untreated enzyme, 0 = blocked | hit rate 1.4% among 96,000 | activation factor at 5 µM | AID 1024;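 active means activation factor of 2 or more for CYP2C9 at a 5 µM dose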;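 further: 0 = sulfaphenazole-blocked wells and 1 = vehicle-only wells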
An asterisk follows results filed as active.

Results for CCC(=O)Nc1ccc(C(=O)CSc2nnc(-c3ccc(O)cc3)n2CC2CCCO2)cc1OC (stereo unspecified) ?
CYP2C9 inhib: 14.7; CYP2C19 inh: 4.3; CYP2C19 act: 1; Pyk2 oligo antag: 0.5; CYP2C9 activ: 0.9

How did Cc1ccc2[nH]c(=O)c(CN(CCc3ccccc3)Cc3nnnn3CC3CCCO3)cc2c1 (stereo unspecified) do in these assays?
Pyk2 oligo antag: 0.47

Results for OC(c1ccc(OCc2ccccc2)cc1)c1nnc(-c2ccccc2)o1 (stereo unspecified) ?
CYP2C9 inhib: -5.7; CYP2C19 inh: 4.1; CYP2C19 act: 1; Pyk2 oligo antag: -1.53; CYP2C9 activ: 1.1

What do the screens show for `Cc1cc2nc(C)c(Cc3ccccc3)c(=O)n2[nH]1`?
CYP2C9 inhib: -125.4; CYP2C19 inh: 5.8; CYP2C19 act: 0.9; Pyk2 oligo antag: -0.05; CYP2C9 activ: 2.3*

What do the screens show for `Cn1cc(Br)c(C(=O)NC2CCCCC2)n1`?
CYP2C9 inhib: -28.5; CYP2C19 inh: 25.8; CYP2C19 act: 0.7; Pyk2 oligo antag: 0.32; CYP2C9 activ: 1.3

Results for O=c1c(F)cn(C2CCCO2)c(=O)n1Cc1ccccc1F (stereo unspecified) ?
CYP2C9 inhib: 38.3; CYP2C19 inh: 84.2*; CYP2C19 act: 0.2; Pyk2 oligo antag: 0.05; CYP2C9 activ: 0.6

What do the screens show for `CN1CCN(c2oc(COc3ccc(-c4ccccc4)cc3)nc2C#N)CC1`?
CYP2C9 inhib: 19.9; CYP2C19 inh: 55.1*; CYP2C19 act: 0.4; Pyk2 oligo antag: -2.65; CYP2C9 activ: 0.8

Results for COCCNC(=S)NC12CC3CC(CC(C3)C1)C2 ?
CYP2C9 inhib: -7.7; CYP2C19 inh: 39.9; CYP2C19 act: 0.6; Pyk2 oligo antag: 0.77; CYP2C9 activ: 1.1

Results for Cc1cc(C)nc(-n2nc(C)cc2NC(=O)c2cccc(S(=O)(=O)N3CCCCC3)c2)n1 ?
CYP2C9 inhib: 27.7; CYP2C19 inh: 8.4; CYP2C19 act: 0.9; CYP2C9 activ: 0.7

What do the screens show for `COc1ccc(/C=N/NC(=O)c2cc(-c3ccc(C)cc3C)nc3ccccc23)cc1COC(C)=O`?
CYP2C9 inhib: 74.4*; CYP2C19 inh: 47.4; CYP2C19 act: 0.5; Pyk2 oligo antag: -1.9; CYP2C9 activ: 0.3

Results for CCOC(=O)c1nnn(CC(=O)Nc2cc(Cl)ccc2C)c1C(=O)OCC ?
CYP2C9 inhib: 48.4; CYP2C19 inh: 28.2; CYP2C19 act: 0.7; Pyk2 oligo antag: -1.35; CYP2C9 activ: 0.5

Results for Nc1c(C2=NCCO2)nnn1Cc1ccccc1 ?
CYP2C9 inhib: -52.4; CYP2C19 inh: -5.9; CYP2C19 act: 1.1; Pyk2 oligo antag: 0.33; CYP2C9 activ: 1.5

How did CCCCCCn1c(NCC)nc2c1c(=O)[nH]c(=O)n2C do in these assays?
CYP2C9 inhib: -15.4; CYP2C19 inh: -1.7; CYP2C19 act: 1; Pyk2 oligo antag: -1.13; CYP2C9 activ: 1.2

Results for COc1cccc(CNS(=O)(=O)/C=C/c2ccc3c(c2)OCO3)c1 ?
CYP2C9 inhib: 69.1*; CYP2C19 inh: 98.8*; CYP2C19 act: 0; Pyk2 oligo antag: 1.59; CYP2C9 activ: 0.3

What do the screens show for `O=C(Nc1ccccc1C(=O)NCc1ccccc1)c1ccccc1`?
CYP2C9 inhib: 54.1*; CYP2C19 inh: 15.9; CYP2C19 act: 0.8; Pyk2 oligo antag: -2.28; CYP2C9 activ: 0.5

What do the screens show for `CCOC(=O)CC(=O)CSc1nc(-c2cccnc2)cc(C)c1C#N`?
CYP2C9 inhib: 81.1*; CYP2C19 inh: 35.3; CYP2C19 act: 0.6; Pyk2 oligo antag: 0.49; CYP2C9 activ: 0.2

What do the screens show for `Cc1cc(Nc2ccccc2)n(-c2ccccc2)n1`?
CYP2C9 inhib: 75.0*; CYP2C19 inh: 89.9*; CYP2C19 act: 0.1; Pyk2 oligo antag: -0.75; CYP2C9 activ: 0.3

What do the screens show for `CN(C(=O)CSc1nnc(Nc2ccccc2)s1)c1c(N)n(Cc2ccccc2)c(=O)[nH]c1=O`?
CYP2C9 inhib: 64.1*; CYP2C19 inh: 25.9; CYP2C19 act: 0.7; Pyk2 oligo antag: 0.05; CYP2C9 activ: 0.4

How did O=C(CN1C(=O)c2ccccc2S1(=O)=O)c1ccccc1 do in these assays?
CYP2C9 inhib: 23.2; CYP2C19 inh: 19.0; CYP2C19 act: 0.8; Pyk2 oligo antag: 0.58; CYP2C9 activ: 0.8

How did C=CCn1c(O)c(C(CC)=NCc2cccnc2)c(=O)[nH]c1=O do in these assays?
CYP2C9 inhib: 25.7; CYP2C19 inh: 53.6*; CYP2C19 act: 0.5; Pyk2 oligo antag: 0.27; CYP2C9 activ: 0.7

How did Cc1ccc(Cl)cc1NC(=O)CC1NCCNC1=O (stereo unspecified) do in these assays?
Pyk2 oligo antag: 0.72

What do the screens show for `Cc1cc(SC(C)C(=O)Nc2c(C)n(C)n(-c3ccccc3)c2=O)nc2ccccc12` (stereo unspecified)?
CYP2C9 inhib: -3.0; CYP2C19 inh: 77.8*; CYP2C19 act: 0.2; Pyk2 oligo antag: 1.71; CYP2C9 activ: 1

What do the screens show for `CCN(CC)S(=O)(=O)c1ccc(C(=O)NCc2cccs2)cc1`?
CYP2C9 inhib: 53.2*; CYP2C19 inh: -8.2; CYP2C19 act: 1.1; Pyk2 oligo antag: -0.85; CYP2C9 activ: 0.5

What do the screens show for `CC(=O)Oc1ccc(-c2nc(-c3cccnc3)no2)cc1`?
CYP2C9 inhib: 86.2*; CYP2C19 inh: 94.6*; CYP2C19 act: 0.1; Pyk2 oligo antag: -0.3; CYP2C9 activ: 0.1

What do the screens show for `O=C(NC1CCCCC1)C(c1ccccc1F)N(Cc1ccco1)C(=O)Cn1nnc2ccccc21` (stereo unspecified)?
CYP2C9 inhib: -6.2; CYP2C19 inh: 7.7; CYP2C19 act: 0.9; Pyk2 oligo antag: -0.9; CYP2C9 activ: 1.1

What do the screens show for `O=c1[nH]c2cc3c(cc2cc1CN(CCc1ccccc1)Cc1nnnn1CC1CCCO1)OCO3` (stereo unspecified)?
CYP2C9 inhib: -2.6; CYP2C19 inh: 3.9; CYP2C19 act: 1; Pyk2 oligo antag: -0.2; CYP2C9 activ: 1

What do the screens show for `COc1ccc2c(c1)c1ncnc(N3CCN(Cc4ccc5c(c4)OCO5)CC3)c1n2C`?
CYP2C9 inhib: 81.5*; CYP2C19 inh: 21.5; CYP2C19 act: 0.8; CYP2C9 activ: 0.2

Results for Nn1cc(-c2ccccc2)nc1SCC(=O)NC1CCS(=O)(=O)C1 (stereo unspecified) ?
CYP2C9 inhib: -1.3; CYP2C19 inh: 10.3; CYP2C19 act: 0.9; Pyk2 oligo antag: 1.07; CYP2C9 activ: 1

Results for O=C(NC1CCCCCCC1)c1c(O)c2ccccc2[nH]c1=O ?
CYP2C9 inhib: 5.0; CYP2C19 inh: 14.3; CYP2C19 act: 0.9; Pyk2 oligo antag: -0.5; CYP2C9 activ: 0.9

What do the screens show for `Cc1cc(S(=O)(=O)Nc2nc(CN3CCOCC3)nc3sc4c(c23)CCCC4)ccc1F`?
CYP2C9 inhib: 87.9*; CYP2C19 inh: 59.8*; CYP2C19 act: 0.4; Pyk2 oligo antag: 6.97; CYP2C9 activ: 0.1

Results for COc1cccc(-c2nnc(NC(=O)C(C)C)o2)c1 ?
CYP2C9 inhib: 12.0; CYP2C19 inh: 6.6; CYP2C19 act: 0.9; CYP2C9 activ: 0.9

Screening data: PubChem, Sanford-Burnham Center for Chemical Genomics
